Experimental data as given in the supplement of paper PMC4166925.
± gives the standard deviation of the averaged measurements. Over roughly 33,000 sequences, “E-score (dimensionless, -0.5 to 0.5)” has its median near -0.046; the highest 2% begin near 0.36. Many of the other results were omitted from the sample, so the highest values are more common in it than they were.

Tested on: T1, SpTbr T-box DNA-binding domain (GST fusion)
T1 sequence: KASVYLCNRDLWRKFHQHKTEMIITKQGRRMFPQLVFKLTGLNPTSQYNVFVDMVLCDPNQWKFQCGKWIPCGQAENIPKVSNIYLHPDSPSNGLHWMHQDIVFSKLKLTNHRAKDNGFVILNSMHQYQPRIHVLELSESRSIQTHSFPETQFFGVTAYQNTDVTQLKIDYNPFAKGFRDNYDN
Assay: PBM E-score of 8-mer (E-score (dimensionless, -0.5 to 0.5)); Tbr is Tbrain of the sea star Patiria miniata (Pm) or the sea urchin Strongylocentrotus purpuratus (Sp); higher = stronger binding preference
Details: the construct has about 5 more residues each side
In short: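 Using the Universal PBM Analysis Suite, every ungapped 8-mer received an enrichment E-score averaged over duplicate arrays. Probe intensities came from double-stranded Universal Agilent oligonucleotide arrays incubated with 200 nM GST-fused Tbr T-box DNA-binding domain in PBS (pH 7.5). That protein was expressed in BL21 E. coli at 20 °C and purified by glutathione affinity chromatography.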

| Sequence | PBM E-score of 8-mer |
| --- | --- |
| ATTCTACA | -0.0365 ± 0.019 |
| CGGTTAAA | -0.129 ± 0.16 |
| TAGTGCGA | 0.4025 ± 0.0017 |
| GCGCGTCA | 0.265 ± 0.028 |
| GTTTCACA | 0.38 ± 0.012 |
| CACCTCGA | 0.44517 ± 8.5e-05 |
| GGTGATAC | 0.221 ± 0.028 |
| GTCAAGGA | -0.0692 ± 0.085 |
| CATTCACC | -0.0478 ± 0.011 |
| ATGTTGGG | -0.0592 ± 0.0084 |
| ACGTGTGG | 0.416 ± 0.00045 |
| ATGATGGA | -0.179 ± 0.029 |
| AGAGAGAG | 0.0384 ± 0.024 |
| CTGCTAAC | 0.321 ± 0.029 |
| AGACAACG | -0.0213 ± 0.033 |
| ACTTTTCT | 0.00466 ± 0.018 |
| ATCGCAAC | 0.232 ± 0.0099 |
| TACCTCTA | -0.164 ± 0.002 |
| GAGTGTCA | 0.4478 ± 0.0016 |
| ACGTGTGC | 0.253 ± 0.017 |
| TACCTTGA | 0.01 ± 0.065 |
| CGTGAAAA | 0.329 ± 0.069 |
| AACTAGGC | -0.0665 ± 0.022 |
| GCGAGAAA | 0.342 ± 0.0013 |
| GACCTTGA | -0.145 ± 0.019 |

| Sequence | PBM E-score of 8-mer |
| --- | --- |
| CAGCTCGG | -0.132 ± 0.057 |
| ACTCACCA | -0.0326 ± 0.014 |
| ACGTGATG | 0.0808 ± 0.05 |
| GCCCCATA | -0.112 ± 0.064 |
| AAAGGTGC | 0.414 ± 0.01 |
| AACTCACG | 0.00507 ± 0.019 |
| CAAAGGTC | -0.105 ± 0.028 |
| GTTCAACA | -0.118 ± 0.054 |
| ATCACGCG | 0.357 ± 0.012 |
| ACTCTTTC | 0.0551 ± 0.015 |
| AGGCGTGA | 0.4754 ± 0.0047 |
| CGTGTGAG | 0.4011 ± 0.0033 |
| ATCACAAA | 0.106 ± 0.014 |
| AACCTTCG | -0.0878 ± 0.018 |
| CTTAACCC | -0.000625 ± 0.011 |
| ACTAAATA | -0.131 ± 0.019 |
| CAAAAAGC | 0.0694 ± 0.065 |
| AGCTGTGG | 0.129 ± 0.058 |
| CGCACCCG | 0.267 ± 0.054 |
| ACACATCG | 0.394 ± 0.014 |
| AGTGTGTC | 0.234 ± 0.06 |
| GGATTGGA | -0.187 ± 0.026 |
| AACCACGG | 0.0188 ± 0.11 |
| CTTTGCAA | 0.0361 ± 0.021 |
| ATCGACAG | 0.286 ± 0.005 |

| Sequence | PBM E-score of 8-mer |
| --- | --- |
| AATTCACG | 0.345 ± 0.01 |
| AATGACAC | 0.3799 ± 0.0026 |
| ACTTTCGC | 0.328 ± 0.038 |
| AGGTGAAC | 0.164 ± 0.025 |
| CTTGACGC | 0.324 ± 0.011 |
| CAGTGCGG | 0.107 ± 0.0036 |
| GATATGCA | 0.00558 ± 0.032 |
| AAGTGAAA | 0.209 ± 0.069 |
| CTGCGTGA | 0.172 ± 0.033 |
| AAGACGAT | -0.0524 ± 0.029 |
| ATGCACGC | -0.0415 ± 0.12 |
| TCACCTCA | 0.387 ± 0.0086 |
| TGGTGTAA | 0.292 ± 0.059 |
| ATGACACC | 0.4599 ± 0.0031 |
| CTGCGAAA | 0.342 ± 0.036 |
| CCGGTTCC | -0.27 ± 0.0077 |
| ATCACGCA | 0.19 ± 0.026 |
| ATGATAAC | 0.092 ± 0.059 |
| GTCACAAA | 0.125 ± 0.032 |
| AGGTGACA | 0.469 ± 0.015 |
| GCTTATCC | 0.125 ± 0.027 |
| AAAGTGAC | 0.367 ± 0.032 |
| GGAATGCC | -0.187 ± 0.06 |
| CTGTGAGA | 0.292 ± 0.0058 |
| ACGGCAGT | -0.173 ± 0.031 |

| Sequence | PBM E-score of 8-mer |
| --- | --- |
| ACCACAAT | -0.0442 ± 0.058 |
| GCGAACGA | 0.283 ± 0.035 |
| GGTGCGAC | 0.452 ± 0.0081 |
| AATGACAG | 0.0199 ± 0.049 |
| CCGACCTC | -0.148 ± 0.046 |
| AGGCATTG | -0.17 ± 0.042 |
| ACACACCG | 0.224 ± 0.013 |
| GCACCTAA | 0.339 ± 0.04 |
| GGGGGTTA | -0.156 ± 0.038 |
| AAATAGCG | 0.169 ± 0.013 |
| ATCACAGG | 0.227 ± 0.05 |
| CACCTTAG | 0.401 ± 0.04 |
| GGCAACAA | 0.13 ± 0.019 |
| AACCTGCG | 0.0936 ± 0.029 |
| CCGCACCA | 0.186 ± 0.032 |
| ATCGCGCA | 0.151 ± 0.015 |
| CCCCTAGG | -0.0502 ± 0.012 |
| TGTGAGAA | 0.4336 ± 0.0026 |
| GTGTTGGA | 0.367 ± 0.0068 |
| AATCTCTA | -0.14 ± 0.0019 |
| GCTGTGGA | 0.151 ± 0.058 |
| GGTCACAC | 0.46 ± 0.013 |
| AAGGGGCA | -0.297 ± 0.042 |
| ACTGACAA | 0.165 ± 0.0096 |
| ATAGTGTG | 0.388 ± 0.026 |

| Sequence | PBM E-score of 8-mer |
| --- | --- |
| CCCGAGGG | -0.341 ± 0.026 |
| CATCGCAC | 0.376 ± 0.019 |
| AACTGTGA | 0.376 ± 0.011 |
| AGGTGGGG | 0.238 ± 0.056 |
| GCCACACA | 0.335 ± 0.0096 |
| CACAAGGC | -0.114 ± 0.035 |
| CAGGTGAC | 0.425 ± 0.013 |
| GTTCGCGA | 0.389 ± 0.0052 |
| GAGTGTGC | 0.296 ± 0.015 |
| AGTGTAAA | 0.338 ± 0.049 |
| CCCGCGAA | 0.371 ± 0.019 |
| GTTGACCA | 0.142 ± 0.036 |
| AACCACTT | -0.0435 ± 0.018 |
| AGTAAATA | -0.121 ± 0.066 |
| ACGGTGTC | 0.271 ± 0.051 |
| ATGTGCCA | 0.374 ± 0.01 |
| ACAACACT | 0.345 ± 0.0051 |
| AACCCGTT | -0.0209 ± 0.077 |
| CTTCGCAA | 0.341 ± 0.029 |
| CGCTCAAA | 0.00388 ± 0.065 |
| GATGTGAC | 0.273 ± 0.019 |
| CACACCAC | 0.394 ± 0.015 |
| CACTGAGC | 0.00197 ± 0.0073 |
| CACACTCG | 0.426 ± 0.019 |
| CGAGGTGC | 0.445 ± 0.0072 |

| Sequence | PBM E-score of 8-mer |
| --- | --- |
| AAGTGTGG | 0.417 ± 0.013 |
| TGTGACAA | 0.412 ± 0.0055 |
| AGGGTGCA | 0.188 ± 0.025 |
| ACTTACAC | 0.251 ± 0.075 |
| AGTGTTAT | 0.372 ± 0.045 |
| ACGTCGAC | 0.0807 ± 0.016 |
| GGCAGGGA | -0.182 ± 0.062 |
| CGTGCTAA | 0.349 ± 0.0041 |
| AACACGCT | 0.185 ± 0.073 |
| ATAGAGTC | -0.206 ± 0.0048 |
| ATGTAGGG | -0.355 ± 0.013 |
| ACACGTGA | 0.283 ± 0.011 |
| CTTCTCAA | 0.0891 ± 0.045 |
| CCTTCACA | 0.404 ± 0.0071 |
| CTGCGAAG | 0.2479 ± 0.0022 |
| GACGTGAC | 0.235 ± 0.032 |
| AGTCCTTG | -0.0449 ± 0.074 |
| GATGACAA | 0.278 ± 0.026 |
| TGGTGACA | 0.39 ± 0.0062 |
| AAACCTTG | -0.17 ± 0.045 |
| ATCACATC | 0.109 ± 0.02 |
| ACTTGTGG | 0.205 ± 0.00054 |
| CTGTTAAA | 0.231 ± 0.041 |
| AAGCCCGG | -0.24 ± 0.028 |
| ATCCACAC | 0.357 ± 0.0097 |

| Sequence | PBM E-score of 8-mer |
| --- | --- |
| GAGGTGTA | 0.418 ± 0.014 |
| CACCTCGC | 0.439 ± 0.012 |
| ATGTGACG | 0.285 ± 0.026 |
| GGTACCAA | -0.0861 ± 0.086 |
| AAACTTCT | -0.146 ± 0.1 |
| CCCACTTC | 0.171 ± 0.018 |
| CTGTGAAC | 0.4126 ± 0.00049 |
| GACGTGCA | 0.0705 ± 0.07 |
| ACATAGGT | 0.221 ± 0.02 |
| CACAACAG | 0.198 ± 0.0064 |
| ATAGGAGC | -0.181 ± 0.022 |
| ACCTCCCT | 0.00833 ± 0.034 |
| ACTGTTAA | 0.261 ± 0.036 |
| CGATGTGA | 0.183 ± 0.017 |
| CACAACCA | 0.133 ± 0.025 |
| ACACAGAA | -0.134 ± 0.016 |
| ACGCACCT | 0.366 ± 0.0075 |
| TAACACTA | 0.373 ± 0.042 |
| TGTTTCAA | -0.0693 ± 0.047 |
| CTTTTCGA | -0.087 ± 0.018 |
| CTATGAGC | -0.1 ± 0.02 |
| CAGAGTTC | -0.129 ± 0.032 |
